This is a sample that favours compounds with a hit; in the whole collection about 5.7% have one here.
HepG2 viability: HepG2 cytotoxicity, counter-screen for TGF-b inhibitors; HepG2 CAGA-GFP viability, ATP luminescence, 18 h; Potency, µM (doses to about 46.1 µM), actives largely listed as cytotoxic; hit rate 0.76% among 410,000
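HepG2 CAGA-GFP cells (1000/well, DMEM with 1% FBS) received compound, then TGF-beta at 500 pg/mL final, and were incubated 18 hours at 37 degrees C. Viability was read by CellTiter-Glo luminescence. Media-only wells were set as complete cell-killing and DMSO as no toxicity.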
IL-1B inflam inh: blocks inflammasome-driven IL-1 beta release; THP-1 LPS/ATP IL-1B secretion, AlphaLISA, 16 h; stronger effect = lower value; hit rate 4.7% among 360,000; activity change, % at 57.5 µM; AID 743279; in the data active = activity change below about -50%; inconclusive = mostly about -30% to -49%
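THP-1 cells pretreated 1 hr with compounds (up to 57.5 uM final), then stimulated with LPS (250 ng/mL final) plus ATP (1.25 mM final); secreted IL-1B measured by AlphaLISA after 16 hr, decreased signal indicating inhibition.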
TGFb SMAD3 inh: blocks TGF-b signaling; HepG2 CAGA-GFP TGF-b/SMAD3 reporter, GFP fluorescence, 18 h; TGF-beta stimulated, 500 pg/mL final; Potency, µM (top dose mostly 46.1 µM), usual class: inhibitors; hit rate 1.2% among 410,000; AID 588855; also: nearly all actives have a fitted effect of over 65% in size
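HEPG2 CAGA-GFP reporter cells (1000/well, DMEM with 1% FBS) received compounds, then recombinant TGF-beta at 500 pg/mL final for 18 hours at 37 degrees C. Per-cell GFP summed per well was normalised to unstimulated and stimulated DMSO controls before curve fitting.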
ATXN2 expr inh: ATXN2 expression inhibition; hit rate 0.72% among 360,000; Potency, µM (series often up to 57 µM), usual class: inhibitors; HEK-293 ATXN2-luciferase reporter, luminescence, 24 h; also: nearly all actives have a fitted effect of over 55% in size
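ATXN2-luciferase reporter cells (luciferase flanked by upstream and downstream ATXN2 gene portions) were treated 24 h at 37 °C with compounds at up to 57 uM. SteadyGlo luminescence gave expression; GF-AFC fluorescence gave viability.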
ATXN viability: reduces viability in counter-screen for ATXN expression inhibitors | S2 cells (HEK-293 line with an ATXN2-luciferase reporter) viability, CellTiter-Fluor protease fluorescence, 24 h | Potency, µM (top dose mostly 56.7 µM), hits mostly cytotoxic | hit rate 0.49% among 400,000; also: nearly all actives have a fitted effect of over 40% in size
Numbers stand for hits; - = inactive; ? = inconclusive; . = no result given; [ ] = another dose, or the depositor's remark. Unless noted, calls follow the shape of the dose curve; as a rule, active = well fitted curve in the direction sought with a large enough effect; inconclusive = small, poorly fitted or top-dose-only effect, or another doubt; inactive = no such curve, though single readings can be large; an effect the other way counts as inactive or inconclusive.

SMILES	HepG2 viability	IL-1B inflam inh	TGFb SMAD3 inh	ATXN2 expr inh	ATXN viability
CCc1nc2nc(C)cc(Nc3ccc(Br)cc3F)n2n1	-	.	-	-	-
COCCN1C(=O)N[C@@H](c2ccccc2)[C@H](C(C)=O)[C@H]1C	-	-	-	-	-
CN1CCN(Cc2ccc(Sc3ccc(Cl)cc3)c([N+](=O)[O-])c2)CC1	-	-92	-	-	-
CCCCc1ccc(NC(=O)CSC2=C(C#N)C(c3ccco3)C3=C(CCCC3=O)N2)cc1 (stereo unspecified)	-	-86	?	-	-
Cc1sc2ccc3sccc3c2[n+]1C	-	-95	-	-	-
Cc1cc2c(cc1S(=O)(=O)N(CCN(C)C)Cc1ccccc1)OCC(=O)N2	-	.	-	.	.
COc1cc(CN2CCc3nnc(C(NS(C)(=O)=O)C(C)C)n3CC2)ccc1F (stereo unspecified)	.	.	.	.	-
Cc1ccc(C(C)C)c(OCC(=O)Nc2ccc3c(c2)nc(CCN2CCCCC2)n3C)c1	-	-80.5	?	?	.
Cc1ccc(CN2CCc3nnc(C(NS(C)(=O)=O)C(C)C)n3CC2)cc1C (stereo unspecified)	.	.	.	.	-
CCOC(=O)CSc1nnc2n(-c3ccccc3)c(=O)c3c4c(sc3n12)CC(C(C)(C)C)CC4 (stereo unspecified)	11.2µM	.	?	?	.
COC(=O)c1ccccc1-c1cc(C)cc2c1OC(CNC(=O)C1CCCO1)C2 (stereo unspecified)	.	.	.	.	-
CC(C)OC(=O)OCOP(=O)(CO[C@H](C)Cn1cnc2c(N)ncnc21)OCOC(=O)OC(C)C	.	.	.	?	-
Cc1nn(C)cc1CN1CCOc2ccc(CN3CCC(Oc4cccnc4)CC3)cc2C1	.	.	.	.	-
Cc1c(CCCl)c(Cl)n2c(nc3ccccc32)c1C#N	-	-112.9	?	?	?
CN(N=Cc1ccccc1O)c1ccc2ccccc2n1	-	-	-	.	-
Fc1ccc(Nc2nnc(C(F)(F)F)s2)cc1	-	-69.2	-	-	-
Cc1ccc(-c2nc3ccc(NS(=O)(=O)c4ccccc4)cc3[nH]2)o1	-	-61	-	-	-
COC(=O)[C@H](Cc1ccccc1)NC(=O)C1CCN(C(=O)[C@H](C)NS(=O)(=O)c2ccc(C)cc2)CC1	-	-50.0	-	?	?
COc1ccc(OC)c(N(CCN2C(=O)c3ccccc3C2=O)C(=O)CCl)c1	-	-104.2	?	.	1.58µM
COC(=O)C1=C(C)N(Cc2ccccc2)C(=NCc2cc(OC)c(OC)c(OC)c2)N[C@H]1c1ccccc1	-	?	-	-	?
CCN1CCN(CCCNC(=O)Cn2c(-c3cccs3)cc3ccccc32)CC1	-	.	-	-	?
O=C(Nc1cccc(-c2csc(Nc3ccc(Cl)cc3)n2)c1)c1ccccc1	-	-58.7	?	?	15.8µM
CN(Cc1ccccc1)c1oc(COc2ccccc2F)nc1C#N	-	-	-	-	-
O=C(Nc1ccc2oc(-c3cc(Br)ccc3Cl)nc2c1)c1cc2ccccc2o1	-	.	-	.	.
N#C/C(=C\C1CC=CCC1)c1nc2ccccc2[nH]1 (stereo unspecified)	-	-51.7	-	-	-
SMILES	HepG2 viability	IL-1B inflam inh	TGFb SMAD3 inh	ATXN2 expr inh	ATXN viability
CCOC(=O)c1cc(-c2ccc(OC)cc2)n(CCC(=O)NC2CCC(C)CC2)c1C (stereo unspecified)	-	.	-	.	.
O=C(Nc1ccc(Cc2ccncc2)cc1)c1ccc(S(=O)(=O)N2CCCC2)cc1	-	-96	-	?	-
C=CCn1cc(C(=O)NCCOC)c(=O)c2cc(S(=O)(=O)N3CCCCCC3)ccc21	10µM	-	?	.	-
CCc1ccc(NC(=O)CSc2nc(=O)n(CCCN3CCOCC3)c3c2CCCC3)cc1	-	?	-	-	?
S=C(NCCCN1CCOCC1)N1CCN(c2ccccc2)CC1	-	-	-	-	-
COc1cccc(NC(=O)/C=C/c2ccccc2[N+](=O)[O-])c1	-	-	-	-	?
CCc1c(-c2ccccc2OC)ncn1Cc1cccc(-c2ccccc2)c1	.	-53	.	.	.
CC(=O)OCC(=O)[C@@]1(O)CC[C@H]2[C@@H]3CCC4=CC(=O)C=C[C@]4(C)[C@H]3[C@@H](O)C[C@@]21C	-	?	-	-	-
COc1ccccc1CC1(C)C(=O)Nc2ccc(S(=O)(=O)NC3CCCCC3)cc21 (stereo unspecified)	-	-	-	-	-
COc1ccc(S(=O)(=O)NCCOc2ccccc2)cc1-n1cnnn1	-	-50	-	-[11.3 µM]	-
CCOc1ccccc1-c1c2cc(O)c(=O)cc-2oc2cc(O)c(O)cc12	-	-	2.8µM	?	.
CCCN(CCC)CCNC(=O)c1cc2c(-c3ccc(Cl)cc3)nn(C)c2s1	-	-	-	?	?
COc1cc(/C=N/Nc2nc(C)nc3c2cnn3-c2ccccc2)ccc1O	-	-100	-	-[11.3 µM]	-
CCCCN(c1ccccc1)c1ncnc2c1cnn2-c1ccc(Cl)cc1	-	.	-	-	-
CCOc1ccc(NC(=O)CCn2c(=O)c3cccn3c3cccnc32)cc1	-	.	-	.	.
O=C(c1ccc([N+](=O)[O-])cc1)N1c2ncnn2C2(CCCCC2)[C@@H]2CCCC[C@@H]21	-	.	-	-	-
C=CCOC(=O)C(C#N)c1nc2ccccc2nc1N1CCN(Cc2ccc3c(c2)OCO3)CC1 (stereo unspecified)	-	-52.0	-	-	-
Cc1cccc(C)c1Nc1c(-c2ccsc2)nc2ccccn12	-	.	?	-	?
Clc1ccc(-c2csc(Nc3cccnc3)n2)cc1	-	-79.6	-	-	-
Cc1cc(C(C)(C)C)ccc1OCCCCN1CCCC1	-	-	-	-	-
CC(Sc1nnc2c(n1)[nH]c1ccccc12)C(=O)NC1CCCCC1 (stereo unspecified)	-	-	-	-	-
Cn1c(=O)c2c(-c3ccccc3)n(-c3cccc(C#N)c3)cc2n(C)c1=O	-	.	-	.	.
Cc1nc(SCC(=O)N2CCCCCC2)c2c(=O)n(C)c(=O)n(CC(C)C)c2n1	-	-	16µM	.	-
CC(C=CC=C(C)C=CC1=C(C)CCCC1(C)C)=CC=CC=C(C)C=CC=C(C)C=CC1=C(C)CCCC1(C)C	.	.	.	-	.
COc1ccc(-c2nc3scc(CCNS(=O)(=O)c4ccc(Oc5ccccc5)cc4)n3n2)cc1OC	-	.	-	.	.
Cn1c2ccccc2c(=O)c2ccc(F)cc21	-	-51	-	-	.

High-throughput results (PubChem)
